BoNT F protease – inhibitors of Botulinum neurotoxin F light chain protease; AID 588497; actives 0.22% (n = 360,000); Multiplex microsphere protease cleavage assay, flow cytometry; inhibition, % at 10 µM; in the data active = inhibition above about 35%, passing the limit was not always enough; inconclusive = no clear call, values can overlap the other calls; also: plate controls were buffer without enzyme for full effect and enzyme alone for no effect
Anthrax LF prot – blocks Bacillus anthracis lethal factor protease | P15917 | multiplex microsphere protease cleavage assay, LF | inhibition, % at 10 µM | actives 0.12% (n = 360,000); also: plate controls were buffer without enzyme for full effect and enzyme alone for no effect
BoNT-A LC inh2 – BoNT A light chain protease inhibition | multiplex microsphere protease substrate cleavage, flow cytometry | inhibition, % at 10 µM | actives 0.17% (n = 360,000); also: plate controls were buffer without enzyme for full effect and enzyme alone for no effect
3CLpro inhibitor – SARS-CoV 3CLpro protease inhibition | P0C6X7 | recombinant SARS-CoV 3CLpro, quenched FRET peptide cleavage | inhibition, % at 6 µM | actives 0.14% (n = 290,000); in the data active = inhibition above about 12%
Autofluor counter – counter-screen for toxin protease inhibitors: compound fluorescence; compound autofluorescence counterscreen, microsphere flow cytometry; active compounds read high; fluorescence intensity (concentration not given with the values); actives 3.1% (n = 360,000); in the data active = fluorescence intensity above about 16000; inconclusive = no clear call, values can overlap the other calls
Active calls of the source: *; ? = inconclusive; . = not tested or not shown. Hits are enriched below; roughly 3.5% of the tested compounds scored in any of these assays. Rule as the data show it, unless noted: active = inhibition above about 30%; inconclusive = no clear call, values can overlap the other calls; inactive = below that.

SMILES | BoNT F protease | Anthrax LF prot | BoNT-A LC inh2 | 3CLpro inhibitor | Autofluor counter
C=C(C)CSc1nnc([C@@H](NC(=O)OC(C)(C)C)C(C)CC)o1 (some centres undefined) | 5.3 | -1.3 | ? | 1.5 | 20796*
CN1CCN(C(=O)C2=C[C@@H](c3ccc(C(F)(F)F)cc3)C[C@@H](OCc3ccc(CO)cc3)O2)CC1 | -2.7 | -1.2 | 0.3 | 2.4 | 3948
O=Cc1ccc(-c2cccc(C(=O)O)c2)o1 | 2.2 | -5.8 | 0.1 | 5.0 | 4296
CCCNc1nc2ccccc2n2c(C)nnc12 | 17.4 | 6.6 | 0.7 | -3.9 | 3098
O=c1c(-c2ccccc2)nc(-c2ccccc2)cn1O | -1.8 | 5.0 | -0.4 | -2.7 | 3268
CN(CC(=O)Nn1cnnc1)S(=O)(=O)c1ccc(Br)cc1 | 9.5 | -9.7 | ? | -2.0 | 18838*
COc1ccc(N2C(=O)c3ccccc3NC23C(=O)N(C)c2ccccc23)cc1 (centres undefined) | -3.7 | -2.4 | -4.5 | -0.2 | 17048*
COc1cccc(NC(=O)C2CCN(S(=O)(=O)c3ccc4c(c3)OCCO4)CC2)c1 | -2.6 | -8.3 | -0.4 | 5.5 | 22969*
COc1cc(CN2CCN(c3cccc(C)c3C)CC2)cc(Br)c1O | -9.2 | -5.2 | ? | 1.1 | 23780*
O=C(O)CCCCCNC(=O)c1ccccc1Br | -8.4 | -3.6 | -0.6 | 0.3 | 6308
CC(NC(=O)Nc1nnc(C(F)(F)F)s1)(C(F)(F)F)C(F)(F)F | -10.3 | -4.6 | -0.4 | 3.7 | 2520
Cc1cccn2c(=O)c(C=O)c(N3CCCCC3)nc12 | -1.8 | 5.8 | -0.6 | 1.5 | 3627
Fc1ccc(C2CCCN2Cc2nc(-c3cnccn3)no2)cc1 (centres undefined) | 2.4 | 0.5 | 0.1 | 3.9 | 3226
Cc1ccccc1NC(=S)N(CCCN1CCOCC1)Cc1ccccn1 | 38.6* | -0.1 | 4.7 | -0.6 | 2551
O=C(c1cn(-c2ccccc2)nc1-c1cccc(Br)c1)N1CCOCC1 | -1.5 | -0.2 | 0.3 | 1.7 | 2637
COc1ccccc1-n1cnnc1SCC(=O)c1cc(C)n(Cc2cccs2)c1C | -0.7 | -0.9 | -0.8 | 4.3 | 17083*
CCc1ccc(N2CN(Cc3cccnc3)CNC2=S)cc1 | 3.2 | -2.6 | 0.4 | 1.8 | 4108
CC(C)Oc1ccc(OCCNC2CCCC2)cc1 | 1.3 | 0.1 | 1.7 | 4.8 | 20103*
O=C(COc1ccc2ccccc2c1)N1c2ccccc2Sc2ccccc21 | -6.0 | 1.0 | -7.3 | -3.1 | 22677*
O=C1CSC(c2ccc([N+](=O)[O-])cc2)N1Cc1ccccc1 (centres undefined) | ? | 3.9 | ? | -2.4 | 4198
COc1ccc(-n2cnnc2SCC(=O)Nc2ccc(N3CCOCC3)cc2)cc1 | -8.8 | -6.1 | -0.4 | -2.0 | 3281
Cc1sc2nc(SCC(=O)NCc3ccco3)n(C)c(=O)c2c1C | -4.0 | -1.6 | 0.9 | 0.3 | 3206
CCC(=O)NCCC(c1ccco1)c1ccccc1OC (centres undefined) | 14.5 | 2.2 | 1.7 | -0.6 | 4656
O=C(/C=C/c1ccc(Cl)c(Cl)c1)NCc1ccco1 | 35.3* | 1.7 | 2.6 | 0.9 | 2025
CCOC(=O)c1c(C)c(C(=O)NCCCOC)c(C)n1C | 0.3 | -1.6 | ? | -3.1 | 20527*
COc1ccccc1CN1CCNC(=O)C1CC(=O)N(C)C1CCOCC1 (centres undefined) | 0.2 | 2.2 | 0.3 | . | 3445
Cc1ccc(C(=O)Nc2ccccc2Oc2ccccc2)cc1[N+](=O)[O-] | 11.2 | -0.4 | -0.3 | 5.3 | 4468
Cc1cccc(CSc2nnc(N)n2-c2ccccc2)c1 | -1.1 | -7.2 | -1.2 | 2.8 | 22675*
COc1ccc(C(=O)NC(C)CCn2cccn2)cc1OC1CCN(C(C)C)CC1 (centres undefined) | -0.7 | 6.0 | 1.8 | 1.5 | 5053
Cc1nnc(-c2cccc(Br)c2)c2cn(-c3ccc(Br)cc3)nc12 | 10.1 | -4.4 | 0.9 | -2.5 | 17435*

From PubChem BioAssay
